The values that follow come from the supplement of paper PMC6555819.

One assay relates to THRa:RXRa (NR concentration 90 nM, RXRa partner concentration 90 nM). Nature of the assay: PBM binding z-score (relative to random genomic background probes); higher = stronger binding; sequences stand for … in GC…GCGATTGACAGCGTAGAATGAAGG
The gist of the method:
(§1)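 Ligand-free nuclear receptor dimers were bound for 1 h to custom Agilent 4×180K protein-binding microarrays. Detection used antibodies against each partner (one per run). Binding z-scores rest on regression-normalized fluorescence, with random background probes as the reference.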
Turning to CCTCGGAGGACATAAGGTCAGAGCTGTCCGCTTT, the PBM binding z-score worked out at 3.91.
Still for that read-out and setting: under CGTCAAAGTTCAAGGTAAGGTAACAGAAAGCAGC stands 4.38; under TTACCAAGGTGAAGGTCGTTGTTCCCTCTGTAGA, 2.4; under CAGCCTAGGTCAGGGCCAGTTTAGGAGGAACGTT, 2.2.
Same read-out and setting: under ATGTCTAGGTAACAAGTTCAGTGAAAGAGAGGAC stands 1.56; under GGAACGAGGGAATTCGAGTTGATAGCATGGCGAT, 0.1.
CCTCGGAGGACAACAGGCGGTCAGAGCTGCCAGA registered a PBM binding z-score of 0.64.
On the same count and under the same terms, as for CCTCGCAGGACAGAAGGTCAGAGCTGTCCGCTTT, the figure is 1.58.
With GCTATTAGTTGAAAGGGCAAGCGAATGATTCTCG, the PBM binding z-score came out at 0.545.
Sequence CCTAGCAGGCCAGGGTCACTCAAGCATTTCGCTT showed a PBM binding z-score of 2.92.
Sequence CGTCCTAGGTCAATGCTAGGTCAGTGAAAGCATT yielded a PBM binding z-score of 3.94.
Take CCTACAGGGTCAGCTAGGCCAGAGTAGGGACGGC: the PBM binding z-score was determined as 3.02.
As to TGAATGAGGTTATAAGATCATGGAACGTTGCAAA, the PBM binding z-score was found to be 1.71.
Same read-out and setting: as for CCTTACGGGTCAAGGTTATAGCACGGGTGGTACG, the figure is 3.02; as for ACAGACATGTGAGTGAAGGTAACTCAGCTGGACG, -0.00314.
On the same count and under the same terms, under TCTTGTAGATCAACAGGAAGTTAAGAAAGATCGA stands -0.307; under TCACGGAGGACACGAAGGTCAGAGCTTTCCAGAG, 2.73; under GCTAGTTGGTCAGTAAAAGGTTACACACCGGTCG, 1.42.

A further assay has as its system THRa homodimer (NR concentration 90 nM). The description is as above. Summed up: as §1
GATACAGGGTCAGCTAGAGTCCAGAGTATGGAAA returned a PBM binding z-score of 0.377.
Same read-out and setting: under AGGATGAGGTTAAGATCAGGGAAACAGAATACAT stands 1.15.
Same read-out and setting: as for CCGAGTAGGTTATGGGGCATTCGGGCAACGGTGA, the figure is 0.172; as for TCATAAAGGTAAACAGGTGAAAGTCCGTAAGTTA, 0.368; as for ACAGACAGGGGAGTGAAGGTAACTCAGCTGGACG, 0.101.
The same measure, in the same setting: under CATACAGGGTCAGCTAGGCGAGAGTAGGGACGGC stands 1.01.
Sequence GCGACTGGGGCAAATCAGGTTACCATAAGGTTGG displayed a PBM binding z-score of 0.742.
For ACTAGCAGGCCAAGTTTGGTTCACTCAAACAAAG, the PBM binding z-score is -0.294.
As to CCTAGTTTGTCAAGGTCACACACGCTATAGGTAC, the PBM binding z-score turned out to be 4.77.
On the same count and under the same terms, under CCTACTGGGCCAAAAGTCATTGATTCCAATGCTC stands -0.418.
In turn, TCTAGTTGGGCAAAGGTCACACACTCGAAATGCG showed a PBM binding z-score of 1.54.
On the same count and under the same terms, as for TCTCGGAGGACACGAAGCTCAGAGCTTTCCAGAG, the figure is 0.177.
As to ATCTCTAGGTAACCAAGTTCAATGAATGCCGAAC, the PBM binding z-score came to 0.952.
Same read-out and setting: under ACTATTAGTTGACTTAGTGCAACCGATACGACGC stands -0.158; under CTCGACAGGTCGTGCTCAGGTGAGTATACCAAAC, 0.709.
On to TCTTGTAAATCAGCAGGTTAAGAAAGCTGGCCAA, for which the PBM binding z-score was -0.393.
The same measure, in the same setting: as for CCGACTGGGGCAGAAAGGTTAACATACCATCCGG, the figure is -0.284; as for CCTACTGGGCCATTCAGAGGTCTTTGATCATATG, -0.237; as for CCTCGGAGGACCACAGGAGGTCAGAGCTGCCAGA, 0.73.
In the case of ATCTCTAGGTAAAGAGAGTTCAGTGAATGCAAAT, the PBM binding z-score was -0.0506.
With TCTTGGAGATCAACAGGAGGTTAAGAAAGATCGA, the PBM binding z-score is -0.452.
The same measure, in the same setting: as for CCTCGGAGGAAAGAAGGTCAGAGCTGTCCGCTTT, the figure is -0.547.
The same measure, in the same setting: as for CCTCGGAGGACATAAGGTCAGAGCTGTCCGCTTT, the figure is 2.81; as for CGTCAAAGTTCAAGGTAAGGTAACAGAAAGCAGC, 1.85; as for TTACCAAGGTGAAGGTCGTTGTTCCCTCTGTAGA, 1.18.
Same read-out and setting: under CAGCCTAGGTCAGGGCCAGTTTAGGAGGAACGTT stands 0.659.
ATGTCTAGGTAACAAGTTCAGTGAAAGAGAGGAC: the PBM binding z-score is 0.576.
For GGAACGAGGGAATTCGAGTTGATAGCATGGCGAT, the PBM binding z-score was -1.07.
With CCTCGGAGGACAACAGGCGGTCAGAGCTGCCAGA, the PBM binding z-score is -0.125.
The same measure, in the same setting: as for CCTCGCAGGACAGAAGGTCAGAGCTGTCCGCTTT, the figure is 0.0874; as for GCTATTAGTTGAAAGGGCAAGCGAATGATTCTCG, -0.289.
Take CCTAGCAGGCCAGGGTCACTCAAGCATTTCGCTT: the PBM binding z-score came out at 1.2.
Same read-out and setting: under CGTCCTAGGTCAATGCTAGGTCAGTGAAAGCATT stands 1.73; under CCTACAGGGTCAGCTAGGCCAGAGTAGGGACGGC, 0.663; under TGAATGAGGTTATAAGATCATGGAACGTTGCAAA, 0.0513.
The sequence CCTTACGGGTCAAGGTTATAGCACGGGTGGTACG came in with a PBM binding z-score of 0.771.
On to ACAGACATGTGAGTGAAGGTAACTCAGCTGGACG, for which the PBM binding z-score is -0.488.
Take TCTTGTAGATCAACAGGAAGTTAAGAAAGATCGA: the PBM binding z-score is -1.05.
On the same count and under the same terms, as for TCACGGAGGACACGAAGGTCAGAGCTTTCCAGAG, the figure is 0.917; as for GCTAGTTGGTCAGTAAAAGGTTACACACCGGTCG, 0.424.

For a further assay, the system named is VDR:RXRa (NR concentration 270 nM, RXRa partner concentration 90 nM). Described as above. Summed up: as §1
Regarding GATACAGGGTCAGCTAGAGTCCAGAGTATGGAAA, the PBM binding z-score amounted to 4.13.
Still for that read-out and setting: as for AGGATGAGGTTAAGATCAGGGAAACAGAATACAT, the figure is 1.39; as for CCGAGTAGGTTATGGGGCATTCGGGCAACGGTGA, -0.16; as for TCATAAAGGTAAACAGGTGAAAGTCCGTAAGTTA, 1.64.
Take ACAGACAGGGGAGTGAAGGTAACTCAGCTGGACG: the PBM binding z-score is -0.347.
On the same count and under the same terms, as for CATACAGGGTCAGCTAGGCGAGAGTAGGGACGGC, the figure is 2.57.
Still for that read-out and setting: as for GCGACTGGGGCAAATCAGGTTACCATAAGGTTGG, the figure is 0.324.
Take ACTAGCAGGCCAAGTTTGGTTCACTCAAACAAAG: the PBM binding z-score is 0.34.
The same measure, in the same setting: as for CCTAGTTTGTCAAGGTCACACACGCTATAGGTAC, the figure is 4.46; as for CCTACTGGGCCAAAAGTCATTGATTCCAATGCTC, -0.0662; as for TCTAGTTGGGCAAAGGTCACACACTCGAAATGCG, 4.65.
On to TCTCGGAGGACACGAAGCTCAGAGCTTTCCAGAG, for which the PBM binding z-score was -0.415.
The same measure, in the same setting: as for ATCTCTAGGTAACCAAGTTCAATGAATGCCGAAC, the figure is 4.66; as for ACTATTAGTTGACTTAGTGCAACCGATACGACGC, 0.264; as for CTCGACAGGTCGTGCTCAGGTGAGTATACCAAAC, 0.597.
In turn, TCTTGTAAATCAGCAGGTTAAGAAAGCTGGCCAA showed a PBM binding z-score of 0.539.
The same measure, in the same setting: under CCGACTGGGGCAGAAAGGTTAACATACCATCCGG stands 1.12; under CCTACTGGGCCATTCAGAGGTCTTTGATCATATG, -0.301; under CCTCGGAGGACCACAGGAGGTCAGAGCTGCCAGA, 1.43.
On the same count and under the same terms, as for ATCTCTAGGTAAAGAGAGTTCAGTGAATGCAAAT, the figure is 3.33.
Regarding TCTTGGAGATCAACAGGAGGTTAAGAAAGATCGA, the PBM binding z-score was determined as 0.539.
Still for that read-out and setting: as for CCTCGGAGGAAAGAAGGTCAGAGCTGTCCGCTTT, the figure is 1.09.
CCTCGGAGGACATAAGGTCAGAGCTGTCCGCTTT gave a PBM binding z-score of 1.91.
On the same count and under the same terms, under CGTCAAAGTTCAAGGTAAGGTAACAGAAAGCAGC stands 3.7.
TTACCAAGGTGAAGGTCGTTGTTCCCTCTGTAGA yielded a PBM binding z-score of 1.26.
On the same count and under the same terms, as for CAGCCTAGGTCAGGGCCAGTTTAGGAGGAACGTT, the figure is 0.723; as for ATGTCTAGGTAACAAGTTCAGTGAAAGAGAGGAC, 2.14; as for GGAACGAGGGAATTCGAGTTGATAGCATGGCGAT, -0.217.
The same measure, in the same setting: under CCTCGGAGGACAACAGGCGGTCAGAGCTGCCAGA stands -0.555; under CCTCGCAGGACAGAAGGTCAGAGCTGTCCGCTTT, 0.93.
On the same count and under the same terms, under GCTATTAGTTGAAAGGGCAAGCGAATGATTCTCG stands 0.461; under CCTAGCAGGCCAGGGTCACTCAAGCATTTCGCTT, 2.48; under CGTCCTAGGTCAATGCTAGGTCAGTGAAAGCATT, 3.02.
For the sequence CCTACAGGGTCAGCTAGGCCAGAGTAGGGACGGC, the PBM binding z-score was found to be 3.53.
Still for that read-out and setting: as for TGAATGAGGTTATAAGATCATGGAACGTTGCAAA, the figure is 1.44; as for CCTTACGGGTCAAGGTTATAGCACGGGTGGTACG, 3.41.
Consider ACAGACATGTGAGTGAAGGTAACTCAGCTGGACG, for which the PBM binding z-score is -0.252.
For TCTTGTAGATCAACAGGAAGTTAAGAAAGATCGA, the PBM binding z-score is -0.0912.
Sequence TCACGGAGGACACGAAGGTCAGAGCTTTCCAGAG yielded a PBM binding z-score of 2.33.
On the same count and under the same terms, as for GCTAGTTGGTCAGTAAAAGGTTACACACCGGTCG, the figure is 0.877.
